Experimental data from the supplement of paper PMC9446081.
About 220 (0.56%) of roughly 39,000 compounds showed activity. The sample as a whole holds a higher share of actives than the screen did.

Test system: Escherichia coli K-12 BW25113
Assay: relative growth (OD600 normalised to plate interquartile mean) (fraction); higher = less growth inhibition, active = 0.2 or less
Details: 50 µM; LB; incubation time: overnight (16-24 h)
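Note: Wild-type cells incubated without shaking, value is the mean of two biological replicates.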

Compound	relative growth
NC[C@H]1CCN(c2ccc(Oc3ccccc3)cc2)C1	0.669 (inactive)
COC12C(COC(N)=O)C3=C(C(=O)C(C)=C(N)C3=O)N1CC1NC12 (stereo not drawn)	0.0503 (active)
CN[C@@H]1[C@@H](O[C@H]2O[C@H](CO)[C@@H](N)[C@H](O)[C@H]2O)O[C@H]2C[C@@H](N)[C@H](O[C@H]3[C@H](O)[C@@H](O)[C@H](N)C[C@@H]3N)O[C@@H]2[C@@H]1O	0.978 (inactive)
CC=CC1=C(C(=O)O)N2C(=O)C(NC(=O)C(N)c3ccc(O)cc3)C2SC1 (stereo not drawn)	1.08 (inactive)
Cc1noc(C)c1NC(=O)Nc1ccc2c(c1)C(=O)N([C@@H](C)CO)C[C@H](C)[C@@H](CN(C)S(=O)(=O)c1ccccc1)O2	0.987 (inactive)
CCOC(=O)[C@@H](C)n1ncn2cccc2c1=O	1.01 (inactive)
C[C@H](CO)N1C[C@H](C)[C@@H](CN(C)Cc2ccncc2)Oc2c(NS(=O)(=O)c3ccc(F)cc3)cccc2C1=O	1 (inactive)
C[C@@H]1CN([C@H](C)CO)C(=O)c2cc(NC(=O)Nc3ccc(C(F)(F)F)cc3)ccc2O[C@H]1CN(C)Cc1ccc(C(F)(F)F)cc1	1.02 (inactive)
C[C@H]1CCCCO[C@H](CN(C)S(=O)(=O)c2cn(C)cn2)[C@@H](C)CN([C@@H](C)CO)C(=O)c2cc(NS(=O)(=O)c3cn(C)cn3)ccc2O1	0.995 (inactive)
Cn1cc(S(=O)(=O)N2CCN(c3ccc(F)cc3)CC2)c(=O)n(C)c1=O	1.01 (inactive)
Cc1cn([C@H]2C[C@@H](NC(=O)C(C)(C)C)[C@@H](CO)O2)c(=O)[nH]c1=O	1.02 (inactive)
CN(C)CCOC(c1ccccc1)c1ccccc1.Cl	1.12 (inactive)
C[C@H]1CN([C@@H](C)CO)C(=O)Cc2cc(NS(=O)(=O)c3ccccc3)ccc2O[C@@H]1CN(C)S(C)(=O)=O	0.961 (inactive)
C[C@@H]1CN([C@@H](C)CO)C(=O)c2cc(N(C)C)ccc2O[C@@H](C)CCCCO[C@@H]1CN(C)C(=O)Nc1ccc(C(F)(F)F)cc1	0.928 (inactive)
O=C(C[C@@H]1C[C@@H]2c3cc(NS(=O)(=O)c4ccc(F)cc4)ccc3O[C@@H]2[C@H](CO)O1)NC1CCCC1	0.992 (inactive)
Cc1ccc(S(=O)(=O)N(C)C[C@H]2OCCCC[C@@H](C)Oc3ccc(NC(=O)Nc4c(C)noc4C)cc3C(=O)N([C@@H](C)CO)C[C@@H]2C)cc1	0.961 (inactive)
C[C@H](CO)N1C[C@H](C)[C@@H](CN(C)S(=O)(=O)c2ccccc2)OCCCC[C@H](C)Oc2ccc(NS(=O)(=O)c3cn(C)cn3)cc2C1=O	0.993 (inactive)
CC(C)CNC(=O)C[C@H]1NCCNC1=O	0.923 (inactive)
C[C@H](CO)N1C[C@H](C)[C@H](CN(C)C(=O)Nc2cccc3ccccc23)Oc2ncc(C#Cc3ccccc3)cc2C1=O	0.961 (inactive)

Compound	relative growth
C[C@@H]1CN([C@H](C)CO)C(=O)c2cc(-c3cccc(C(=O)N(C)C)c3)cnc2O[C@@H]1CN(C)S(=O)(=O)c1ccccc1	0.987 (inactive)
Cc1noc(C)c1NC(=O)Nc1ccc2c(c1)C(=O)N([C@@H](C)CO)C[C@@H](C)[C@H](CN(C)Cc1ccncc1)OCCCC[C@H](C)O2	0.993 (inactive)
CC1c2cccc(O)c2C(=O)C2=C(O)C3(O)C(=O)C(C(N)=O)=C(O)C(N(C)C)C3C(O)C21.Cl (stereo not drawn)	0.0595 (active)
CN1C=C(C(=O)OCCS(C)(=O)=O)C(C(=O)OCCS(C)(=O)=O)=CC(c2ccc(CO)cc2)=C[C@@H]1C1CC1	1.02 (inactive)
CO[C@@H]1CN(C)C(=O)c2ccc(NS(C)(=O)=O)cc2OC[C@H](C)N(S(C)(=O)=O)C[C@H]1C	0.991 (inactive)
CC(C)NC(=O)N[C@H]1CC[C@H](CCN)O[C@@H]1CO	0.987 (inactive)
CC[C@H]1OC(=O)[C@H](C)[C@@H](O[C@H]2C[C@@](C)(OC)[C@@H](O)[C@H](C)O2)[C@@H](C)[C@@H](O[C@H]2O[C@H](C)C[C@H](N(C)C)[C@H]2O)[C@](C)(O)C[C@@H](C)C(=O)[C@H](C)[C@@H](O)[C@]1(C)O	0.375 (inactive)
CCn1cc(C(=O)O)c(=O)c2cc(F)c(N3CCNCC3)cc21	0.0456 (active)
CCCCCCCCCC(=O)N[C@@H](Cc1c[nH]c2ccccc12)C(=O)N[C@H](CC(N)=O)C(=O)N[C@@H](CC(=O)O)C(=O)N[C@@H]1C(=O)NCC(=O)N[C@@H](CCCN)C(=O)N[C@@H](CC(=O)O)C(=O)N[C@H](C)C(=O)N[C@@H](CC(=O)O)C(=O)NCC(=O)N[C@H](CO)C(=O)N[C@@H]([C@H](C)CC(=O)O)C(=O)N[C@@H](CC(=O)c2ccccc2N)C(=O)O[C@@H]1C	0.952 (inactive)
NCC1OC(OC2C(N)CC(N)C(OC3OC(CO)C(O)C(N)C3O)C2O)C(N)CC1O (stereo not drawn)	0.0445 (active)
NNC(=O)c1c(O)c2c([nH]c1=O)CCCC2	0.95 (inactive)
COc1ccc(CNC(=O)C[C@@H]2CC[C@H]3[C@@H](COc4ccc(NC(=O)C5CC5)cc4C(=O)N3C)O2)cc1	1.03 (inactive)
NCC[C@H](O)C(=O)N[C@@H]1C[C@H](N)[C@@H](O[C@H]2O[C@H](CN)[C@@H](O)[C@H](O)[C@H]2O)[C@H](O)[C@H]1O[C@H]1O[C@H](CO)[C@@H](O)[C@H](N)[C@H]1O	0.0379 (active)
CC(=O)N(C)C[C@@H]1Oc2ncc(C#C[C@@H](C)O)cc2C(=O)N([C@@H](C)CO)C[C@H]1C	1.01 (inactive)
Oc1c(Cl)cc(Cl)c2cccnc12	0.111 (active)
C[C@]1(C(=O)NCc2ccccc2)c2ccccc2C(=O)N(Cc2ccc(OC(F)(F)F)cc2)[C@H]1c1ccc(CO)cc1	0.983 (inactive)
CC(CCC(=O)O)C1CCC2C3C(O)CC4CC(O)CCC4(C)C3CCC12C (stereo not drawn)	1.01 (inactive)
O=c1[nH]c(=O)n([C@H]2C[C@H](O)[C@@H](CO)O2)cc1Br	0.944 (inactive)
CC1=C(C(=O)O)N2C(=O)[C@@H](NC(=O)[C@H](N)C3=CCC=CC3)[C@H]2SC1	1.03 (inactive)
